Compound activity (PubChem)
Sampled rows, rich in hits. Any-hit rate of the full collection: about 2.1%.
ROS inducer: ROS inducers in U2OS cancer cells, primary screen, cell-based, H2DCF-DA fluorescence; U2OS ROS induction; ROS induction (% of piperlongumine), % at 10 µM; 46,000 tested, 2% active; AID 624156, 2012; in the data active = ROS induction above about 79%, passing the limit was not always enough
YB-1 expression: inhibitors of YB-1 gene expression, primary screen, cell-based, fluorescence | U2OS, qRT-PCR YB-1 vs CDIP delta delta Cp, 16 h; hits give high values; zero = DMSO, each unit about twofold | delta delta Cp (YB-1 minus CDIP) (test concentration not listed) | 30,000 tested, 0.37% active;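 active = delta delta Cp rounded down to an integer at or above 3, about 3 SD of DMSO wells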;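 note: higher means less YB-1 transcript or more CDIP transcript relative to DMSO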
Large screens that a line does not name were inactive.

COc1ccc2c(c1)c(C(=O)ON1C(=O)CCC1=O)c(C)n2C1CC1	YB-1 expression 3.8
O=C(CSc1ccc(-c2ccncc2)nn1)NC1CCCC1	none (no result: YB-1 expression)
C[C@@H]1CCCCO[C@H](CN(C)CC2CCCCC2)[C@@H](C)CN([C@H](C)CO)C(=O)c2cc(NC(=O)c3ccncc3)ccc2O1	YB-1 expression 6.39
O=C(Oc1ccc(OC(=O)c2ccco2)cc1)c1ccco1	none
O=C(CSc1nnc(-c2cccc(Cl)c2)n1-c1ccccc1)Nc1ccccc1-c1ccccc1	none (no result: YB-1 expression)
COc1ccc(C#Cc2ccc3c(c2)[C@]2(C(=O)N3)[C@H](C(=O)N3CCc4cc(OC)c(OC)cc4C3)[C@H]3C(=O)O[C@H](c4ccccc4)[C@H](c4ccccc4)N3[C@@H]2c2ccccc2OCCO)cc1	none
COc1ccc([C@H]2C=C(C(=O)NCc3ccccc3)O[C@@H](OCc3ccc(CO)cc3)C2)cc1	YB-1 expression 3.3
CC(C)c1cc(C(C)C)c(S(=O)(=O)NCCC(=O)O)c(C(C)C)c1	none (no result: YB-1 expression)
Cc1ccc(S(=O)(=O)N2CCN(C(=O)OC(C)C)CC2)cc1	none (no result: YB-1 expression)
Cc1noc(C)c1NC(=O)Nc1ccc2c(c1)C(=O)N([C@H](C)CO)C[C@H](C)[C@H](CN(C)Cc1ccc3c(c1)OCO3)OCCCC[C@@H](C)O2	none
COc1cc(-c2oc3cc(O)c(OC)c(O)c3c(=O)c2OC)ccc1O	none
C[C@H](CO)N1C[C@H](C)[C@@H](CN(C)Cc2ccc(Oc3ccccc3)cc2)Oc2ccc(NS(=O)(=O)c3cccs3)cc2C1=O	ROS inducer 93
C[C@@H]1CN([C@H](C)CO)C(=O)c2cccc(NC(=O)Nc3ccccc3)c2O[C@H]1CN(C)CC1CC1	none
COc1ccc(NC(=O)N(C)C[C@H]2Oc3ccc(NC(=O)c4ccncc4)cc3CC(=O)N([C@@H](C)CO)C[C@@H]2C)cc1	none
Cc1cccc(C)c1NC(=O)COc1ccc2cc(-c3ccccc3)c(=O)oc2c1	none (no result: YB-1 expression)
Clc1ccccc1/C=C/C=Nc1ccc(N2CCOCC2)cc1	ROS inducer 128
COc1ccc(CN2C(=O)c3cccc4cccc(c34)C2=O)cc1S(=O)(=O)N1CCCCCC1	none (no result: YB-1 expression)
Cc1cc(C)c2cc(C(=O)Nc3ccccc3Cl)[nH]c2c1	none (no result: YB-1 expression)
CC1CCCCN1S(=O)(=O)c1ccc(Cl)cc1 (stereo unspecified)	none (no result: YB-1 expression)
COc1cc2c(cc1OC)CN(C(=O)[C@H]1[C@@H]3C(=O)O[C@@H](c4ccccc4)[C@@H](c4ccccc4)N3[C@@H](c3ccccc3OCCO)[C@]13C(=O)Nc1ccc(C#CC4(O)CCCCCC4)cc13)CC2	ROS inducer 95.9
CCC(Sc1nnc2c3ccccc3n(CC)c2n1)C(=O)NC(C)c1ccccc1 (stereo unspecified)	none (no result: YB-1 expression)
CC(C)Cc1ccc(C(C)C(=O)Nc2ccc(Cl)cc2)cc1 (stereo unspecified)	none (no result: YB-1 expression)
CC(C)NC(=O)c1ccc2c(=O)n(Cc3ccco3)c(=S)[nH]c2c1	none (no result: YB-1 expression)
COc1ccc2[nH]c3c(=O)n(CC(=O)NCCc4ccc(OC)c(OC)c4)c(=S)[nH]c3c2c1	none (no result: YB-1 expression)
COC(=O)C(C)Sc1nnc2c3ccccc3n(Cc3ccccc3)c2n1 (stereo unspecified)	ROS inducer 146 (no result: YB-1 expression)
CC(C)OC(=O)CSc1nc(-c2cccs2)cc(C(F)(F)F)c1C#N	none (no result: YB-1 expression)
NC(=O)C1(N2CCCCC2)CCN(CC(=O)Nc2ccc(Br)cc2)CC1	none (no result: YB-1 expression)
Cc1cc(/C=C2/SC(=O)N(C(C)C)C2=O)c(C)n1-c1ccncc1	YB-1 expression 9.6
Cc1cc(C)c(C2C(C#N)=C(N)Oc3n[nH]c(C)c32)cc1COc1ccccc1Cl (stereo unspecified)	none (no result: YB-1 expression)
CC12CC(NC(=S)N1c1ccccc1)c1ccccc1O2 (stereo unspecified)	none (no result: YB-1 expression)
COc1ccc(S(=O)(=O)Nc2ccc3c(c2)C(=O)N([C@H](C)CO)C[C@H](C)[C@@H](CN(C)Cc2ccc(Oc4ccccc4)cc2)O3)cc1	YB-1 expression 14
CCC(C)NC(=O)c1cnn2c(C(F)(F)F)cc(-c3ccccc3)nc12 (stereo unspecified)	ROS inducer 129 (no result: YB-1 expression)
CCC(=O)Nc1cc(C(=O)O)ccc1Sc1ccc(OC)cc1	none (no result: YB-1 expression)
CNC[C@@H]1Oc2ccc(NS(=O)(=O)c3c(C)noc3C)cc2CC(=O)N([C@H](C)CO)C[C@H]1C	ROS inducer 99.2
